In PubChem BioAssay (EPA / NIEHS):
Inconclusive results are not listed. Active and inactive are the calls of the source. The calls were made as follows, unless noted: active = hit-call score of the fitted dose curve at least 0.9, where 1 is the maximum; inactive = score below 0.9.

How the values were obtained:
[1] = BSK_3C_VCAM1: BioMAP Diversity Plus: 3C Assay for Vascular cell adhesion molecule 1 (VCAM1) Biomarker Activity (AID 2282999); details: BioMAP 3C HUVEC, VCAM1 ELISA, cytokine-stimulated; actives raise or lower the signal
Outline: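 HUVEC primary cells, 24 h compound exposure; VCAM-1 by ELISA; gain/loss of signal fitted bidirectionally vs DMSO baseline.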

[2] = BSK_4H_Eotaxin3: BioMAP Diversity Plus: 4H Assay for Eotaxin 3 Biomarker Activity (AID 2283000); details: primary human endothelial cells (HUVEC); actives raise or lower the signal
Outline: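 Chemicals were added to human umbilical vein endothelium cultures, and Eotaxin-3 was quantified by ELISA at 24 h. Values were derived by bidirectional fitting with DMSO serving as negative control and activity baseline.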

[3] = target: human Peroxisome Proliferator-activated Receptor alpha (PPARa), PPARA (gene 5465) (UniProt Q07869); assay: ATG_PPARa_TRANS: Attagene TRANS-FACTORIAL HepG2 Assay for human Peroxisome Proliferator-activated Receptor alpha (PPARa) (AID 2283001; active = hit-call score of the fitted dose curve at least 0.9, where 1 is the maximum)
Outline: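 Transient HepG2 transfection, GAL4-UAS reporters, NR-Gal4 chimeras; 24 h compound exposure. Readout: reporter transcripts by RT-PCR, 6-FAM primer extension, HpaI digest, capillary electrophoresis. Positive direction vs DMSO baseline.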

[4] = read-out: Intercellular Adhesion Molecule 1 (ICAM1), ICAM1 (gene 3383); assay: BSK_3C_ICAM1: BioMAP Diversity Plus: 3C Assay for Intercellular Adhesion Molecule 1 (ICAM1) Biomarker Activity (AID 2283003); details: primary human endothelial cells (HUVEC); actives raise or lower the signal
Outline: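 Using DMSO as baseline, bidirectional curve fitting was applied to ICAM-1 ELISA signals from HUVEC in the 3C system, measured 24 h after compound addition.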

[5] = BSK_3C_Proliferation: Cell Proliferation Assessment in the BioMAP Diversity Plus: 3C Assay (AID 2283006); details: primary human endothelial cells (HUVEC);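 as to AC50: potency may reflect either rise or fall in cell number versus DMSO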
Outline: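 Measured here: sulforhodamine B (0.1%) staining of TCA-fixed sub-confluent umbilical vein endothelial cultures 48 h post-dosing, absorbance 560 nm. DMSO served as negative control and baseline; both signal gain and loss were modelled.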

[6] = target: Nuclear receptor subfamily 1 group I member 2 (Homo sapiens) (UniProt O75469); assay: ATG_PXR_TRANS: Attagene TRANS-FACTORIAL HepG2 Assay for human Pregnane X Receptor (PXR) (AID 2283008; active = hit-call score of the fitted dose curve at least 0.9, where 1 is the maximum)
Outline: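 HepG2 transfected (FuGene 6) with GAL4-UAS reporter units + PXR-Gal4 chimera; dosed 24 h. Total RNA → oligo(dT) RT → PCR → 6-FAM primer extension → HpaI cut → CE. Gain-of-signal vs DMSO.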

[7] = target: human RAR-related Orphan Receptor beta (RORb), RORB (gene 6096) (UniProt Q92753); assay: ATG_RORb_TRANS: Attagene TRANS-FACTORIAL HepG2 Assay for human RAR-related Orphan Receptor beta (RORb) (AID 2283010; active = hit-call score of the fitted dose curve at least 0.9, where 1 is the maximum)
Outline: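 Multiplexed transcription-factor reporter assay: HepG2 cells transiently carrying NR-Gal4/GAL4-UAS constructs, 24 h treatment, mRNA quantified by RT-PCR plus capillary electrophoresis fluorescence; activity scored as induction over DMSO.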

[8] = target: human RAR-related Orphan Receptor gamma (RORg), RORC (gene 6097) (UniProt P51449); assay: ATG_RORg_TRANS: Attagene TRANS-FACTORIAL HepG2 Assay for human RAR-related Orphan Receptor gamma (RORg) (AID 2283011; active = hit-call score of the fitted dose curve at least 0.9, where 1 is the maximum)
Outline: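 First, HepG2 liver cells were transfected with GAL4-UAS-driven reporter constructs and the RORg-Gal4 fusion. Next, they were treated with chemical for 24 h. Finally, reporter mRNA was quantified by RT-PCR and capillary electrophoresis, with upward activity fitted against DMSO.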

[9] = target: Retinoic acid receptor RXR-alpha (Homo sapiens) (UniProt P19793); assay: ATG_RXRa_TRANS: Attagene TRANS-FACTORIAL HepG2 Assay for human Retinoid X Receptor alpha (RXRa) (AID 2283012; active = hit-call score of the fitted dose curve at least 0.9, where 1 is the maximum)
Outline: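 Chimeric NR-GAL4 trans-activation in HepG2, 24 h treatment; reporter transcripts quantified by fluorescence on capillary electrophoresis, analysed for upward change from DMSO.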

[10] = target: human Retinoid X Receptor beta (RXRb), RXRB (gene 6257) (UniProt P28702); assay: ATG_RXRb_TRANS: Attagene TRANS-FACTORIAL HepG2 Assay for human Retinoid X Receptor beta (RXRb) (AID 2283013; active = hit-call score of the fitted dose curve at least 0.9, where 1 is the maximum)
Outline: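 After a 24 h incubation with test chemical, transfected HepG2 cells carrying NR-Gal4 fusions and GAL4-UAS reporter transcription units yield RNA whose reporter cDNA is FAM-labelled, HpaI-cut and sized by capillary electrophoresis; increases over DMSO are scored.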

[11] = target: human Thyroid Receptor alpha (THRa1), THRA (gene 7067) (UniProt P10827); assay: ATG_THRa1_TRANS: Attagene TRANS-FACTORIAL HepG2 Assay for human Thyroid Receptor alpha (THRa1) (AID 2283014; active = hit-call score of the fitted dose curve at least 0.9, where 1 is the maximum)
Outline: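 Reporter transcript induction, read by capillary electrophoresis of 6-FAM-labelled RT-PCR products, reflects activity of a transfected THRa1-Gal4 fusion in HepG2 liver cells. Cells were dosed for 24 h; activity was fitted in the positive direction against DMSO.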

[12] = read-out: E-selectin (Homo sapiens) (UniProt P16581); assay: BSK_3C_Eselectin: BioMAP Diversity Plus: 3C Assay for Eselectin Biomarker Activity (AID 2283015); details: primary human endothelial cells (HUVEC); actives raise or lower the signal
Outline: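 ELISA read-out of E-selectin on endothelial monolayers after 24 h chemical treatment. Human umbilical vein primary cells served as the system, with DMSO defining baseline activity for bidirectional fitting.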

[13] = read-out: Interleukin-1 alpha (IL1a), IL1A (gene 3552); assay: BSK_BE3C_IL1a: BioMAP Diversity Plus: BE3C Assay for Interleukin-1 alpha (IL1a) Biomarker Activity (AID 2283016); details: primary human bronchial epithelial cells; actives raise or lower the signal
Outline: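 Measured in human lung primary bronchial epithelial cells: IL-1a by ELISA at 24 h after dosing, with bidirectional fitting against DMSO.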

[14] = read-out: Monocyte Chemoattractant Protein-1 (MCP1), CCL2 (gene 6347); assay: BSK_4H_MCP1: BioMAP Diversity Plus: 4H Assay for Monocyte Chemoattractant Protein-1 (MCP1) Biomarker Activity (AID 2283018); details: primary human endothelial cells (HUVEC); actives raise or lower the signal
Outline: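 Primary human umbilical vein endothelium is exposed to chemical for 24 h before MCP-1 is assayed by ELISA. Concentration-response fitted bidirectionally relative to DMSO.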

[15] = target: Peroxisome proliferator-activated receptor gamma (Homo sapiens) (UniProt P37231); assay: ATG_PPARg_TRANS: Attagene TRANS-FACTORIAL HepG2 Assay for human Peroxisome Proliferator-activated Receptor-gamma (PPARg) (AID 2283007; active = hit-call score of the fitted dose curve at least 0.9, where 1 is the maximum)
Outline: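 After 24 h of chemical exposure, transfected HepG2 cells carrying PPARγ-Gal4 chimera reporter constructs are lysed for RNA. Reporter transcripts are measured by RT-PCR and capillary electrophoresis with fluorescent labelling, and gain of signal is fitted versus DMSO.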

[16] = read-out: Monocyte Chemoattractant Protein-1 (MCP1), CCL2 (gene 6347); assay: BSK_3C_MCP1: BioMAP Diversity Plus: 3C Assay for Monocyte Chemoattractant Protein-1 (MCP1) Biomarker Activity (AID 2283017); details: primary human endothelial cells (HUVEC); actives raise or lower the signal
Outline: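 ELISA read-out of MCP-1 from human umbilical vein endothelial cell cultures harvested 24 h post-dosing. Gain or loss of signal was fitted relative to DMSO.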

[17] = target: human Retinoic Acid Receptor gamma (RARg), RARG (gene 5916) (UniProt P13631); assay: ATG_RARg_TRANS: Attagene TRANS-FACTORIAL HepG2 Assay for human Retinoic Acid Receptor gamma (RARg) (AID 2283009; active = hit-call score of the fitted dose curve at least 0.9, where 1 is the maximum)
Outline: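 Gain-of-signal relative to DMSO is reported from fluorescent capillary electrophoresis of RT-PCR reporter products. These came from HepG2 cells expressing transfected RARg-GAL4 chimeras with UAS reporters, harvested 24 h after dosing.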

[18] = target: human Peroxisome Proliferator-activated Receptor delta (PPARd), PPARD (gene 5467) (UniProt Q03181); assay: ATG_PPARd_TRANS: Attagene TRANS-FACTORIAL HepG2 Assay for human Peroxisome Proliferator-activated Receptor delta (PPARd) (AID 2283002; active = hit-call score of the fitted dose curve at least 0.9, where 1 is the maximum)
Outline: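 Fluorescence from capillary electrophoresis of labelled RT-PCR reporter fragments gives the signal; DMSO sets baseline. Cells: HepG2 transiently carrying GAL4-UAS reporter units plus chimeric nuclear receptor-Gal4 proteins, exposed to chemicals for 24 h.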

[19] = target: human Retinoic Acid Receptor beta (RARb), RARB (gene 5915) (UniProt P10826); assay: ATG_RARb_TRANS: Attagene TRANS-FACTORIAL HepG2 Assay for human Retinoic Acid Receptor beta (AID 2283004; active = hit-call score of the fitted dose curve at least 0.9, where 1 is the maximum)
Outline: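 Transient transfection of HepG2 with multiple reporter units → chemical dosing, 24 h → total RNA isolation → RT with oligo(dT) → reporter-specific PCR, 6-FAM primer extension, HpaI digest → capillary electrophoresis. Positive direction vs DMSO control.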

[20] = target: Retinoic acid receptor alpha (Homo sapiens) (UniProt P10276); assay: ATG_RARa_TRANS: Attagene TRANS-FACTORIAL HepG2 Assay for human Retinoic Acid Receptor alpha (RARa) (AID 2283005; active = hit-call score of the fitted dose curve at least 0.9, where 1 is the maximum)
Outline: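 HepG2 transiently transfected with multiplex GAL4-UAS reporter units including a human RARa–GAL4 chimera; 24 h compound exposure. Reporter mRNA quantified by RT-PCR, 6-FAM labeling and capillary electrophoresis; gain of signal versus DMSO.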

Measured: AC50

Sequence of Peroxisome proliferator-activated receptor gamma (Homo sapiens) (P37231 whole entry, looked up, the tested form may be a part): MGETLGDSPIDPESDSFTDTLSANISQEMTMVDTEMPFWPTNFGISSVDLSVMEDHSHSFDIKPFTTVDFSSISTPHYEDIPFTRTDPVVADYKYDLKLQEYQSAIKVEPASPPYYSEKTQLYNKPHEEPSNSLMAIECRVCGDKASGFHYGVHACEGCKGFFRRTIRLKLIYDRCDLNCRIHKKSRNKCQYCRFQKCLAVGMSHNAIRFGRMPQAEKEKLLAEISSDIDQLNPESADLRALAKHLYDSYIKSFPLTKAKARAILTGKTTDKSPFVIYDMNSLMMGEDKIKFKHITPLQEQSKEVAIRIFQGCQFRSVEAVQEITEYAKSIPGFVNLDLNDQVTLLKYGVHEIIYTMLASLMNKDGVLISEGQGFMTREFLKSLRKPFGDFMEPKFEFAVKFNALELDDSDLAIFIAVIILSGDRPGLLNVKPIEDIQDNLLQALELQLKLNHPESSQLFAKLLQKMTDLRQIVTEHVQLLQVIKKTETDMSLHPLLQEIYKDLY
Sequence of human RAR-related Orphan Receptor beta (RORb), RORB (gene 6096) (Q92753 whole entry, looked up, the tested form may be a part): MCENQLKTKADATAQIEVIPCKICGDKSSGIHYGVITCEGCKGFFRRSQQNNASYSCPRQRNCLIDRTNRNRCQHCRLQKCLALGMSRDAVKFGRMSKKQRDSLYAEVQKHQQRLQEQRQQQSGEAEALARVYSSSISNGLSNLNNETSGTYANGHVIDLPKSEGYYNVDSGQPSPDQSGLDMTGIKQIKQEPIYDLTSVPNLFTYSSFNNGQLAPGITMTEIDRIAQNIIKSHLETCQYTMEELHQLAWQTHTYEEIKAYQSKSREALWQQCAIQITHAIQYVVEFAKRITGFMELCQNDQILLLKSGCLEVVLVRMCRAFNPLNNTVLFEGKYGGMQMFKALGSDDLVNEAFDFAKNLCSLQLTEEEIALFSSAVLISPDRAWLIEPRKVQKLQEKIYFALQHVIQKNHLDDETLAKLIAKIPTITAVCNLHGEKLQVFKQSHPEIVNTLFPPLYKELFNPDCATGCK
Sequence of human Peroxisome Proliferator-activated Receptor alpha (PPARa), PPARA (gene 5465) (Q07869 whole entry, looked up, the tested form may be a part): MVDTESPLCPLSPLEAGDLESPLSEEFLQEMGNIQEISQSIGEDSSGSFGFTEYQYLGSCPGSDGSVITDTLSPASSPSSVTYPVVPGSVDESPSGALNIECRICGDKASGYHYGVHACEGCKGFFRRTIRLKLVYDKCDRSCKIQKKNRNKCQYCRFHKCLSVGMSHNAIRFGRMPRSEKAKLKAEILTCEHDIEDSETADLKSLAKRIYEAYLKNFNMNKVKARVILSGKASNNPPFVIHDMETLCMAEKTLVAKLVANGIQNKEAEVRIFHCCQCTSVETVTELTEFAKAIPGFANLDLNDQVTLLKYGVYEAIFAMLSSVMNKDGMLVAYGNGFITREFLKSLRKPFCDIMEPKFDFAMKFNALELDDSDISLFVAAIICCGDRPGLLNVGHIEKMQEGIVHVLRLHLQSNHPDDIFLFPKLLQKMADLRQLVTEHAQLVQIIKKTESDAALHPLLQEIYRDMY
Sequence of Retinoic acid receptor RXR-alpha (Homo sapiens) (P19793 whole entry, looked up, the tested form may be a part): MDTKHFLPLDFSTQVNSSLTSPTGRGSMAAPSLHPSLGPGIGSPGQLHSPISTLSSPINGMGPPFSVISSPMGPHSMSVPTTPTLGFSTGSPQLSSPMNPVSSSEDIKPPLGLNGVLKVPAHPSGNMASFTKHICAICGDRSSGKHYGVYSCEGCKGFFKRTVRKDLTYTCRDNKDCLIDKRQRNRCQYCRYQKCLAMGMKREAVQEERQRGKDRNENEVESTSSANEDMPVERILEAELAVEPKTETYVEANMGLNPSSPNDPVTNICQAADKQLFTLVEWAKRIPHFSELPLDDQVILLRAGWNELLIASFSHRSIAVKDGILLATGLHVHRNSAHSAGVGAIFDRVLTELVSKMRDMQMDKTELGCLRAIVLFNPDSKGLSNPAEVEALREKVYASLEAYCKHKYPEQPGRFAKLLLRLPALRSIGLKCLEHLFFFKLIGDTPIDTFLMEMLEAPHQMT
Sequence of human RAR-related Orphan Receptor gamma (RORg), RORC (gene 6097) (P51449 whole entry, looked up, the tested form may be a part): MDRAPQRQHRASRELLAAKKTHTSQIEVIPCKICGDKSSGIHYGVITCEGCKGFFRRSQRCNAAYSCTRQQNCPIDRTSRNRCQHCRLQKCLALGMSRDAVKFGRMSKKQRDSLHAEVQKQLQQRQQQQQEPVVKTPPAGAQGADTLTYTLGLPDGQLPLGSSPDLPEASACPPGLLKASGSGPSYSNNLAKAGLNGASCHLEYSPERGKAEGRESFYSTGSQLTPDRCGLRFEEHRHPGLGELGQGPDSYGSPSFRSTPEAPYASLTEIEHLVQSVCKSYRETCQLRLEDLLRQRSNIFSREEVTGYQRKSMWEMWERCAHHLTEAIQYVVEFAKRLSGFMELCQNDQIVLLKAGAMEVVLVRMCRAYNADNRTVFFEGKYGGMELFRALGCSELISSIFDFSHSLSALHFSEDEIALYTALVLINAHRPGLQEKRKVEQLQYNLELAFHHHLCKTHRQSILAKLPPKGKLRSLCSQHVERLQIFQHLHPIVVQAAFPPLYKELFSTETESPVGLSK
Sequence of Nuclear receptor subfamily 1 group I member 2 (Homo sapiens) (O75469 whole entry, looked up, the tested form may be a part): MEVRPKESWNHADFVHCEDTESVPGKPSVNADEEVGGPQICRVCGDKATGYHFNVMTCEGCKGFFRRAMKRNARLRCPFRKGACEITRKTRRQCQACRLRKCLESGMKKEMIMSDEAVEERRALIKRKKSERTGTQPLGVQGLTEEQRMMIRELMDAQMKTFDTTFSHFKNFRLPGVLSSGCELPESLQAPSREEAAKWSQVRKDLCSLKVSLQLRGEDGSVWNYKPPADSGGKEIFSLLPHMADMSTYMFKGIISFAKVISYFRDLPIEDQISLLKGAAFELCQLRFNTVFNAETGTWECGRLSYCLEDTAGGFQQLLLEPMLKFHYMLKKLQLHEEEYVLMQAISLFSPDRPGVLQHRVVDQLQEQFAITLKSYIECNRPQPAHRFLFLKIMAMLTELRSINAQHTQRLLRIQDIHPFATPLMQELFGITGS
Sequence of E-selectin (Homo sapiens) (P16581 whole entry, looked up): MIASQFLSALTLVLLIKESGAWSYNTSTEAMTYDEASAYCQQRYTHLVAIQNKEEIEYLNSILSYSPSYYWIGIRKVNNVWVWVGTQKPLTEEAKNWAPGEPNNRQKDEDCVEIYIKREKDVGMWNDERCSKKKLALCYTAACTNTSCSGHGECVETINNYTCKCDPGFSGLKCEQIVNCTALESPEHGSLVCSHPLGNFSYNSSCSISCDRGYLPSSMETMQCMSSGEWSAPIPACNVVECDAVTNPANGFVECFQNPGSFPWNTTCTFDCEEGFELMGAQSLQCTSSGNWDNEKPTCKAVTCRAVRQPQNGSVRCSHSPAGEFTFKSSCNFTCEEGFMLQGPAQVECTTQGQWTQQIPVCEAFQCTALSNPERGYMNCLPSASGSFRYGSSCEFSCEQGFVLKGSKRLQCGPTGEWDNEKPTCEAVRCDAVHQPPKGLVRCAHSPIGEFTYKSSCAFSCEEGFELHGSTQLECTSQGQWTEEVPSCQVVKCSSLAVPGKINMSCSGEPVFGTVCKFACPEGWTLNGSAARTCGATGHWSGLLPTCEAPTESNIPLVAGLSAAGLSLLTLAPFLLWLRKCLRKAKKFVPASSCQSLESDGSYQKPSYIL
Sequence of human Thyroid Receptor alpha (THRa1), THRA (gene 7067) (P10827 whole entry, looked up, the tested form may be a part): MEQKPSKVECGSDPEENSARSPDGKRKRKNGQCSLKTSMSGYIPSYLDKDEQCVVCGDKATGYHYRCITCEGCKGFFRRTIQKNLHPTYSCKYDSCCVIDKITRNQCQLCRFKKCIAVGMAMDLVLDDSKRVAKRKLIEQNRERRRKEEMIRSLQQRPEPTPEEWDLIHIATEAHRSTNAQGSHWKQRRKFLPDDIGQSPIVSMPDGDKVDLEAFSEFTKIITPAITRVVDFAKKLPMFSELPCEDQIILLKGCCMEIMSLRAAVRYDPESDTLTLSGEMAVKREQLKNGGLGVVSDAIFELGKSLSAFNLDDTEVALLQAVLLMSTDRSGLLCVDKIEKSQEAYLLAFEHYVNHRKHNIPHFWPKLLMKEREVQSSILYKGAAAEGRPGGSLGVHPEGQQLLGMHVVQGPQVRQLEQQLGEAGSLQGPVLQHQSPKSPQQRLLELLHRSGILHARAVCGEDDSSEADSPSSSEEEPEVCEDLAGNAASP
Sequence of human Retinoid X Receptor beta (RXRb), RXRB (gene 6257) (P28702 whole entry, looked up, the tested form may be a part): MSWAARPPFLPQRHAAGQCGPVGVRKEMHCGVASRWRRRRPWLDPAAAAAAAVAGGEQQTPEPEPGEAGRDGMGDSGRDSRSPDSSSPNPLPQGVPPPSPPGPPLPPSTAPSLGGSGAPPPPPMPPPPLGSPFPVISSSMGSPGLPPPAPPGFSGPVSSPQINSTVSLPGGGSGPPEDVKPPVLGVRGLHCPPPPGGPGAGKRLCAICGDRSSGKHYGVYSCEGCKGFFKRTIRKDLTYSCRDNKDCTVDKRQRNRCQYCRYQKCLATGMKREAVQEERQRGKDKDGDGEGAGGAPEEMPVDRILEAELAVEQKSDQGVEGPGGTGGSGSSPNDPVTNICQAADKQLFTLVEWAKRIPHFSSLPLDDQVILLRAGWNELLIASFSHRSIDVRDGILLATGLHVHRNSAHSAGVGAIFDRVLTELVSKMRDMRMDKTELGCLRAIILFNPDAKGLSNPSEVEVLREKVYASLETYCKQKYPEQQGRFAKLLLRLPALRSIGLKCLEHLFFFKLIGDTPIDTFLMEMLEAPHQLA
Sequence of human Retinoic Acid Receptor gamma (RARg), RARG (gene 5916) (P13631 whole entry, looked up, the tested form may be a part): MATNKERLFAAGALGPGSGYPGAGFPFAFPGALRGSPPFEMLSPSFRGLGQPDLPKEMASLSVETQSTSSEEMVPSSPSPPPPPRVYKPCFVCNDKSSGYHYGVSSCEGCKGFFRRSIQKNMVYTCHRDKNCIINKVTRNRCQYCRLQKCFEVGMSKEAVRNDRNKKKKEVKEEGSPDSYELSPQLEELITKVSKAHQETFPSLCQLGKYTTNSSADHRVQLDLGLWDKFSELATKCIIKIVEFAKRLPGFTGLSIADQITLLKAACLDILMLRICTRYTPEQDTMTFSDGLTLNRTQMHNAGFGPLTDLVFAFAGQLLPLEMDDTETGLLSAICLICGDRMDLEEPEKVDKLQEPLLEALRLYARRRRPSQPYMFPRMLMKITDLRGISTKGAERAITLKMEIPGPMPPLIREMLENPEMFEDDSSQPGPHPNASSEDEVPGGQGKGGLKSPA

CC1(C)C(C=C(Cl)Cl)C1C(=O)OCc1cccc(Oc2ccccc2)c1 (centres undefined)
active: [5] 4.29 µM | [6] 20.2 µM
inactive: [1] | [2] | [3] | [4] | [7] | [8] | [9] | [10] | [11] | [12] | [13] | [14]

CCCN(CCC)C(=O)SCC
inactive: [1] | [2] | [3] | [4] | [5] | [15] | [6] | [7] | [8] | [9] | [10] | [11] | [12] | [13] | [16] | [14]

CSC(=O)c1cccc2nnsc12
inactive: [1] | [2] | [3] | [4] | [5] | [15] | [17] | [10] | [11] | [12] | [13] | [14]

CCCCCCC(C)OC(=O)COc1nc(F)c(Cl)c(N)c1Cl (centres undefined)
active: [1] 18.3 µM | [2] 34.2 µM | [4] 34.9 µM | [5] 13.6 µM | [12] 31.4 µM | [16] 30.8 µM | [14] 32.3 µM
inactive: [18] | [6] | [7] | [13]

O=C(O)c1ccccc1
inactive: [1] | [2] | [3] | [4] | [5] | [15] | [7] | [8] | [9] | [10] | [12] | [13] | [16] | [14]

COC(=O)CSc1cc(N=c2sc(=O)n3n2CCCC3)c(F)cc1Cl
inactive: [1] | [2] | [3] | [4] | [5] | [6] | [9] | [11] | [12] | [13] | [14]
active: [15] 27.4 µM

CCCOC(=O)NCCCN(C)C
inactive: [1] | [2] | [3] | [4] | [19] | [20] | [5] | [9] | [10] | [12] | [13] | [16] | [14]

S=C([S-])NCCNC(=S)[S-].[Mn+2]
active: [2] 26.8 µM
inactive: [1] | [3] | [4] | [15] | [7] | [9] | [11] | [12] | [13] | [14]

CCC(O)=C1C(=O)CC(C(=O)O)CC1=O (centres undefined)
active: [15] 22.3 µM
inactive: [1] | [2] | [4] | [19] | [20] | [5] | [17] | [7] | [8] | [9] | [10] | [11] | [12] | [13] | [14]
